In PubChem BioAssay (NCI):
This is part of a sample that, as a whole, favours compounds with a hit. Of some 79,000 tested, about 15% had one in any assay. Rule as the data show it: active = growth inhibition above about 70%; inactive = the rest.

Key:
[1] = NCI Yeast Anticancer Drug Screen. Data for the rad50 strain (AID 155);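 also: 0% = growth of vehicle-only cultures of the same strain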; conditions: S. cerevisiae rad50 strain growth inhibition; at 50.0 µM; stronger effect = higher value
How it was run: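 Genetically altered yeast (DNA repair pathway); compound treatment; growth inhibition vs vehicle ctrl.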

[2] = NCI Yeast Anticancer Drug Screen. Data for the mec2-1 strain (AID 157); conditions: S. cerevisiae mec2-1 strain, at 50.0 µM, stronger effect = higher value
How it was run: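 Vehicle-treated cultures served as reference for growth inhibition of compound-exposed mec2-1 yeast.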

[3] = NCI Yeast Anticancer Drug Screen. Data for the sgs1 mgt1 strain (AID 161);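 also: 0% = growth of cultures given vehicle only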; conditions: S. cerevisiae sgs1 mgt1 strain, at 50.0 µM, stronger effect = higher value
How it was run: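 Inhibition of yeast growth, normalised to vehicle-treated controls, is reported for a strain bearing genetic alterations in DNA damage repair.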

[4] = NCI Yeast Anticancer Drug Screen. Data for the cln2 rad14 strain (AID 165);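 also: 0% = growth equal to vehicle treated cultures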; conditions: S. cerevisiae cln2 rad14 strain, at 50.0 µM, stronger effect = higher value
How it was run: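 Each compound was tested on cln2 rad14 yeast. Inhibition of growth was calculated against vehicle-exposed controls.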

[5] = NCI Yeast Anticancer Drug Screen. Data for the bub3 strain (AID 167); conditions: S. cerevisiae bub3 mutant strain, at 50.0 µM, stronger effect = higher value
How it was run: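 Yeast carrying a defined mutation is treated with each compound, and growth is compared with that of vehicle-exposed cells to give inhibition.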

[6] = NCI Yeast Anticancer Drug Screen. Data for the mlh1 rad18 strain (AID 175); conditions: S. cerevisiae mlh1 rad18 strain growth inhibition; at 50.0 µM; stronger effect = higher value
How it was run: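 Vehicle-treated cultures served as the reference for growth inhibition in a yeast strain carrying DNA damage repair alterations exposed to each compound.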

Measured: growth inhibition

COc1ccc(C(C)c2cc3c(cc2OC)OCO3)cc1 (centres undefined)
inactive: [1] 9.25% | [2] -32.6% | [3] 15.2% | [4] 3.35% | [5] 3% | [6] 10.9%

OCC(O)COCC#Cc1ccccc1 (centres undefined)
inactive: [1] 6% | [2] 1.85% | [3] 3.1% | [4] -60.2% | [5] -14.6% | [6] 16.2%

NNc1cc(S(=O)(=O)O)cc(C(=O)O)c1O
inactive: [1] 14.5% | [2] 49% | [3] 31.4% | [4] -1.65% | [5] 42.1% | [6] 39.9%

N#Cc1ccc2ccccc2c1
inactive: [1] 4.65% | [2] -7% | [3] 3% | [4] -4.65% | [5] 10.7% | [6] -16.8%

CCOc1ccccc1OCC
inactive: [1] 25.1% | [2] -27.2% | [3] -25.9% | [4] 12.3% | [5] -11.2% | [6] 21.2%

c1ccc(CCN2CCN=C2Cc2ccccc2)cc1
inactive: [1] 13.8% | [2] 8% | [3] 0.95% | [4] -32.8% | [5] -27.1% | [6] 9.3%

N[C@@H](CO)[C@@H](O)c1ccc([N+](=O)[O-])cc1
inactive: [1] 1.5% | [2] -7.7% | [3] -3.9% | [4] -38.5% | [5] 1.5% | [6] -4.6%

CC(C)CCCC(C)C1CCC2C3C=C(C(=O)O)C(C)(CCC(=O)O)C3CCC12C (centres undefined)
inactive: [1] 45% | [2] 32% | [3] 42% | [4] 7.7% | [5] -2.15% | [6] 44.1%

Nc1cccc(N=[N+]([O-])c2cccc(N)c2)c1
inactive: [1] 18.9% | [2] 8.05% | [3] -10.5% | [4] -22.1% | [5] 12.2% | [6] 27.6%

O=C(N/N=C/c1ccc(Cl)cc1)C(c1ccccc1)N1CCCCC1 (centres undefined)
inactive: [1] 4.7% | [2] -2.65% | [3] -0.2% | [4] 4.6% | [5] 8.55% | [6] 13.7%

CC(=O)Oc1ccc(OC(C)=O)c([N+](=O)[O-])c1
inactive: [1] 24.1% | [2] 17.2% | [3] -1.65% | [4] -9.75% | [5] 1% | [6] 29.2%

Cn1c(=O)c2c(ncn2CC(=O)O)n(C)c1=O
inactive: [1] -3.9% | [2] -28.1% | [3] -8.5% | [4] 6.7% | [5] -13.8% | [6] 19.9%

CC(=O)c1sc2c(c1OC(=O)c1ccco1)c(=O)n(-c1ccccc1)c(=S)n2-c1ccccc1
inactive: [1] 20.8% | [2] 18.2% | [3] 23.7% | [4] 25.6% | [5] 6.85% | [6] 33.9%

CCOC(=O)c1c(C)cc2ccccn12
inactive: [1] -11.4% | [2] -12.4% | [3] 0.05% | [4] -26.7% | [5] 8.3% | [6] 11.2%

O=C1OC(c2cccc(Cl)c2)=N/C1=C\c1ccccc1
inactive: [1] 13.9% | [2] 2.85% | [3] 13.5% | [4] 14.8% | [5] 10.9% | [6] -5.05%

CCC12C[N+]3([O-])CCc4c([nH]c5ccccc45)C(C(=O)OC)(c4cc5c(cc4OC)N(C)C4C(O)(C(=O)OC)C(OC(C)=O)C6(CC)C=CCN7CCC54C76)CC(C3)C1O2 (centres undefined)
inactive: [1] -8.15% | [2] -24.1% | [3] -14% | [4] -9.8% | [5] -2.2% | [6] -31.7%

N=C(N)SCc1cccc(-c2nc3ccccc3c(=O)o2)c1
inactive: [1] 22.2% | [2] 17.4% | [3] 7.9% | [4] 5.95% | [5] 20.8% | [6] 16.9%

CCc1ccccc1NC(=O)Sc1cccc(C)c1
inactive: [1] -3% | [2] 27% | [3] 25.6% | [4] -12.9% | [5] 23% | [6] -28.9%

Cn1c2cc(Cl)c(Cl)cc2nc2cc3c(cc21)c(Cl)c(=O)c1cc2cc(Cl)c(Cl)cc2cc13
inactive: [1] 31.8% | [2] 8.65% | [3] 11.3% | [4] 25.9% | [5] -2.85% | [6] 20.3%

N=C(N)C=O
inactive: [1] -12.4% | [2] 0.3% | [3] 5.45% | [4] 0.05% | [5] 1.45% | [6] -7.95%

c1ccc(-c2n[nH]c3c2CCCc2ccccc2-3)cc1
inactive: [1] 4.7% | [2] -9.7% | [3] 7.35% | [4] -12% | [5] 3.3% | [6] 25.4%

O=C(NCCCl)Oc1cccn(C(=O)NCCCl)c1=O
inactive: [1] 7.15% | [2] 9.7% | [3] -2.55% | [4] 9.1% | [5] 0.65% | [6] -0.8%

CSCCC(NC=O)C(=O)O (centres undefined)
inactive: [1] -0.65% | [2] -5.35% | [3] 7.9% | [4] 1.05% | [5] 5.75% | [6] 3.8%

CSc1ncc2c(n1)-c1ccccc1OC2N1CCCCC1 (centres undefined)
inactive: [1] 9.8% | [2] 13.7% | [3] 7.4% | [4] -3.45% | [5] 23.4% | [6] 38.7%

Cc1occc1C(=S)Nc1ccc(Cl)c(/C=N/OC2CCCC2)c1
inactive: [1] 13.2% | [2] 26.1% | [3] 25.1% | [4] 30.7% | [5] 19.3% | [6] 18.8%

S=c1cc(Cc2ccccc2)[nH]c(=S)[nH]1
inactive: [1] -1.2% | [2] -11.1% | [3] -6.15% | [4] -7.75% | [5] -14% | [6] 4.85%

COc1ccc(OC)c2cc3c(cc12)C(=O)C(C)=C(C)C3=O
inactive: [1] 6.15% | [2] -2.55% | [3] 10.8% | [4] -30% | [5] -1.3% | [6] 7.7%

Cc1ccc(S(=O)(=O)N2CCCC(=O)c3ccccc32)cc1
inactive: [1] -12.4% | [2] 14.4% | [3] -12.9% | [4] 9.35% | [5] 12.1% | [6] 11.3%

Clc1ccccc1N=Cc1ccc(C=Nc2ccccc2Cl)cc1
inactive: [1] 26.9% | [2] 23.8% | [3] 34% | [4] 3.3% | [5] 38.5% | [6] 25.9%

Cc1ccc(S(=O)(=O)N2CCC[C@@H]2C(=O)O[C@@H]2CCC3CC=CC32)cc1 (some centres undefined)
inactive: [1] 3.65% | [2] -17.3% | [3] 10.2% | [4] -1.8% | [5] -12.3% | [6] -0.1%

COc1cc(C=O)cc(NC(C)=O)c1OC(C)=O
inactive: [1] 6.55% | [2] 0.3% | [3] 4.85% | [4] -4.85% | [5] 24.9% | [6] 9.95%

C=CC[N+](C)(CC=C)CC[N+](C)(CC=C)CC=C
inactive: [1] -15% | [2] 1.35% | [3] -14.9% | [4] -43.5% | [5] 1.6% | [6] -18.4%

COc1ccc(OC)c(CSc2ccc(OC)c(OC)c2)c1
inactive: [1] 18.7% | [2] 31.9% | [3] 43.8% | [4] 13.8% | [5] 57.9% | [6] 33%

CCC1(C(Cl)(Cl)Cl)C=CC(=O)C=C1
inactive: [1] 13% | [2] 13.3% | [3] -1.85% | [4] 12.8% | [5] 4.7% | [6] -21.1%

CC(=O)Oc1ccc(CC(C)C(C)Cc2ccc(OC(C)=O)c(OC(C)=O)c2)cc1OC(C)=O (centres undefined)
inactive: [1] 51% | [2] 23% | [3] 50% | [4] 7.4% | [5] 0.5% | [6] 26.5%

O=C(OC1CC2CCC23CCC13)c1ccccc1 (centres undefined)
inactive: [1] -1.35% | [2] 6.1% | [3] 10.2% | [4] -7.6% | [5] -37.5% | [6] -18.9%

O=C(NCCCl)NCC1CCCO1 (centres undefined)
inactive: [1] -9.35% | [2] -1.25% | [3] -13.8% | [4] -48.9% | [5] -4.75% | [6] 0.15%

CCOC(=O)c1c(-c2ccc(Cl)cc2)c(C#N)c(=S)n(C2OC(COC(C)=O)C(OC(C)=O)C(OC(C)=O)C2OC(C)=O)c1-c1ccccc1 (centres undefined)
inactive: [1] -1.45% | [2] -3.9% | [3] -6.8% | [4] 25.9% | [5] 17.9% | [6] 4.7%

Cc1cccc(NC(=O)CC(=O)N2N=C(N3c4ccccc4Sc4ccccc43)CC2c2ccccc2)c1 (centres undefined)
inactive: [1] -1.85% | [2] -5.5% | [3] -10.1% | [4] -9.55% | [5] -5.35% | [6] -41.8%
